Unmarked numbers belong to inactive results.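 Rule for the calls: active = MAPPIT score above the 99th percentile of random reference set scores in the same batch; inactive = at or below it.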

Test in all cases: MAPPIT interaction score (arbitrary units); higher = stronger binary interaction signal, active = hit call of the paper
One test concerns the target alrm. Conditions: MAPPIT configuration: N-N; pair source set: DPIM.
A further test addresses Zpr1. Conditions: MAPPIT configuration: N-N; pair source set: Finley_Y2H.
The target of another test is sinah. The note with it: MAPPIT configuration: N-N; pair source set: Lit-BS-16.
Another test has as its target Zif. Conditions: MAPPIT configuration: N-N; pair source set: screen_2.
A further test addresses bcd. The note with it: MAPPIT configuration: N-N; pair source set: Lit-BM-16.
In another test the target is abs. The note with it: MAPPIT configuration: N-N; pair source set: DPIM.
Another test has as its target brat. The note with it: MAPPIT configuration: N-N; pair source set: Lit-BM-16.
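Note: HEK293T cells with Epo stimulation, STAT-responsive firefly luciferase reporter, fold induction versus unstimulated cells divided by the larger fold induction of two negative controls lacking either bait or prey.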

B1: sun (protein)
chain: MTAWRAAGITYIQYSNIAARILRESLKTGLRADAAKRDASHVKFTPWANGKPAQRQTQSES
For the molecule B1, in the test with alrm, the MAPPIT interaction score was -0.31.

B2: esn (protein)
chain: MQQAPQQQQHPHPPSSSYYTQTESELLQIEAGGTGLTFASHSQRPESAISQVASTAHLDVPSAASSGSGGSAVSGGSGGAPESAGRFVSPLQRRHCQPPSHLPLNSVASPLRTASYKSAAAVAGHGFHHSHHQQLDFQRNSQSDDDSGCALEEYTWVPPGLRPDQVRLYFSQLPDDKVPYVNSPGEKYRVKQLLHQLPPQDNEVRYCHSLSDEERKELRIFSAQRKREALGRGAVRLLSDERPCKGCEEPLSGGDIVVFAQRLGAQLCWHPGCFVCSVCKELLVDLIYFQRDGNLYCGRHHAETQKPRCSACDEIIFSDECTEAEGRTWHMKHFACQECEHQLGGQRYIMREGKPYCLACFDTMFAEYCDYCGEVIGVDQGQMSHDGQHWHATDQCFSCCTCRCSLLGRPFLPRRGTIYCSIACSKGEPPTPSDTSSGPQLRPTHRASTSSQIAKSPRRGGERERDPGRKAHHGHPKATGSAGDLLERQERQRMEAAGVADLLLGGGVPGMPRPAHPPPIDLTELGISLDNICAGDKSIFGDTQTLTNSMPDMLLSKADDSHSYQSIDKINLNSPSNSDLTQSTQELANELELDNEPVRELPHDGYEQLFANNRNQEHPAEQYDDEQLDNRPMKEVRFHSVQDTMSRSKSYTDNSNARRRRRRRNQSRSSSEMQINQTNLRLHNAQTQVGTTPLNLLNNLDNCDVASICSTCSSSSSSDMDDYVYRLPARKHYGGVRVAYVPNDALAYERKKKMAQDSSLAPGAGNASVGGAPAIMHESKNCTIS
Take B2: the MAPPIT interaction score was 0.202 with Zpr1 and 3.43 (active) in the test with sinah.

B3: eIF4E1 (protein)
chain: MQSDFHRMKNFANPKSMFKTSAPSTEQGRPEPPTSAAAPAEAKDVKPKEDPQETGEPAGNTATTTAPAGDDAVRTEHLYKHPLMNVWTLWYLENDRSKSWEDMQNEITSFDTVEDFWSLYNHIKPPSEIKLGSDYSLFKKNIRPMWEDAANKQGGRWVITLNKSSKTDLDNLWLDVLLCLIGEAFDHSDQICGAVINIRGKSNKISIWTADGNNEEAALEIGHKLRDALRLGRNNSLQYQLHKDTMVKQGSNVKSIYTL
For the molecule B3, the MAPPIT interaction score with Zif was -0.101.

B4: Bin1 (protein)
chain: MANVESMIVEEKTQVKQIDREKTCPMLLRVFCSTGRHHSVSEYMFGNVPTNELQIYTWQDATLHELTSLVRDVNPDTRKKGTYFDFAVVYPNFRSNHFQMREIGVTCTGQKGIDDNKTLAQAKFSIGDFLDISITPPNRLPPTARRQRPY
Take B4: the MAPPIT interaction score in the test with bcd is -0.341.

B5: mtTFB2 (protein)
chain: MLPLRCSWSFARANYSTKKELVTRYSGDFPEKLLNRKQKVPTHMYIANSEAAARINQYLEPHFQSSGCDTVMELNSGAGYFTRHLLDRESQFRRIILLESMDHFMPKIQELHTLYPERVKVRQGDFVNLWKLVYMDKMDGGSRVADLLSDVPQKAFTDDINMLVFGAVGSYPFFKHLINSLIFQTSLFNLGRCEMILAMPPPIYIHLTCNNEIGYLIYRSTSVLFQILFEHKFIAKVPREDFLPQQMAYSPTKSSKLGKVQSINPEYLYLVKFTPRRNLHELCQSQDLPALWFFIKQNYVSRRNRIIPNLEKWVPGCGPRLIINPKSSESVTPIYPDELPKKLPQYSCQSTTMSTRNYYPGINIYTQFGDLLPSQILTLFSQFRQWPEYGESSFLASLENALLKLETANDEPNLEDGVTLPEEDDAEADEIIEEESPVPATTPVKRRRKASS
In the case of B5, the MAPPIT interaction score with abs was 2.

B6: nos (protein)
chain: MSQHFTSIFENLRFVTIKRSTNAQQQQQQQQQQLQQQQQQLQQQKAQTQQQNSRKIKTQATPTLNGNGLLSGNPNGGGGDSSPSHEVDHPGGAQGAQAAGGLPSSSGTPLRHHKRASISTASPPIRERRGTNTSIVVELDGSGSGSGSGGGGVGVGQGAGCPPSGSCTASGKSSRELSPSPKNQQQPRKMSQDYRSRAGSFMHLDDEGRSLLMRKPMRLKNIEGRPEVYDTLHCKGREILSCSKATCTSSIMNIGNAAVEARKSDLILEHAKDFLEQYFTSIKRTSSTAHETRWKQVRQSIETTGHYQLTETELIYGAKLAWRNSSRCIGRIQWSKLQVFDCRYVTTTSGMFEAICNHIKYATNKGNLRSAITIFPQRTDAKHDYRIWNNQLISYAGYKQADGKIIGDPMNVEFTEVCTKLGWKSKGSEWDILPLVVSANGHDPDYFDYPPELILEVPLTHPKFEWFSDLGLRWYALPAVSSMLFDVGGIQFTATTFSGWYMSTEIGSRNLCDTNRRNMLETVALKMQLDTRTPTSLWKDKAVVEMNIAVLHSYQSRNVTIVDHHTASESFMKHFENESKLRNGCPADWIWIVPPLSGSITPVFHQEMALYYLKPSFEYQDPAWRTHVWKKGRGESKGKKPRRKFNFKQIARAVKFTSKLFGRALSKRIKATVLYATETGKSEQYAKQLCELLGHAFNAQIYCMSDYDISSIEHEALLIVVASTFGNGDPPENGELFSQELYAMRVQESSEHGLQDSSIGSSKSFMKASSRQEFMKLPLQQVKRIDRWDSLRGSTSDTFTEETFGPLSNVRFAVFALGSSAYPNFCAFGQYVDNILGELGGERLLRVAYGDEMCGQEQSFRKWAPEVFKLACETFCLDPEESLSDASLALQNDSLTVNTVRLVPSANKGSLDSSLSKYHNKKVHCCKAKAKPHNLTRLSEGAKTTMLLEICAPGLEYEPGDHVGIFPANRTELVDGLLNRLVGVDNPDEVLQLQLLKEKQTSNGIFKCWEPHDKIPPDTLRNLLARFFDLTTPPSRQLLTLLAGFCEDTADKERLELLVNDSSAYEDWRHWRLPHLLDVLEEFPSCRPPAPLLLAQLTPLQPRFYSISSSPRRVSDEIHLTVAIVKYRCEDGQGDERYGVCSNYLSGLRADDELFMFVRSALGFHLPSDRSRPIILIGPGTGIAPFRSFWQEFQVLSDLDPTAKLPKMWLFFGCRNRDVDLYAEEKAELQKDQILDRVFLALSREQAIPKTYVQDLIEQEFDSLYQLIVQERGHIYVCGDVTMAEHVYQTIRKCIAGKEQKSEAEVETFLLTLRDESRYHEDIFGITLRTAEIHTKSRATARIRMASQP
B6: the MAPPIT interaction score with brat was -0.851.
